# Source: ChEMBL document CHEMBL4513216, “Probing the Open Global Health Chemical Diversity Library for Multistage-Active Starting Points for Next-Generation Antimalarials” (ACS Infect Dis, 2020)
# About 8,600 (12%) of roughly 69,000 compounds showed an effect of 50% or more. For the sample, strong results were picked, then their nearest neighbours and some compounds at random.
# Test system: Plasmodium berghei
# Test: Screen against P. berghei liver stage (PbLuc), transformed with Luciferase, at 10uM
# Assay type: functional, HepG2
# Conditions: tested at 10 uM
row,SMILES,INHIBITION [%]
1,CC(C)C(=O)NCC(=O)NCC1CCN(c2cnn(C)c(=O)c2)CC1,26.1
2,CN1CCN(c2ccc(NS(=O)(=O)c3ccc(Cl)s3)cc2C(=O)O)CC1,-12.6
3,CCS(=O)(=O)CC(=O)NC(C)c1ccc(F)cc1F (centres undefined),47.5
4,CC(NCc1cccs1)c1ccc(OCc2nccn2C)cc1 (centres undefined),63.8
5,CCC(=O)N1CCc2nc(N3CCOCC3)nc(N(C)C)c2CC1,45.2
6,CSc1ccc(C(=O)N2CC(=O)N(Cc3cccs3)CC(O)C2)cc1 (centres undefined),19.2
7,O=C(O)c1cc(-c2cccs2)nc2c(Cl)cnn12,47.1
8,Cc1ccc(OCCCNC(=O)Cc2nc3ncccn3n2)cc1,27.7
9,CCC(=O)N1CCC(c2nc3c(c(NC)n2)CN(C)CC3)C1 (centres undefined),-22.6
10,COCCOCC(=O)Nc1ccc(Br)cc1F,-6.32
11,COCc1ncc(CN2CCC(Oc3ccccc3OC)CC2)cn1,-20.6
12,CN1CCN(C)C(CNC(=O)N(C)Cc2ccccc2Cl)C1 (centres undefined),17.1
13,c1ccc(OCC2C[C@@H]3[C@@H](C2)OCCN3Cc2ccoc2)nc1 (some centres undefined),54.4
14,O=C(N1CCCC1)N1CC[C@H]2OCC[C@@]2(COc2ncccc2F)C1,4.1
15,CNc1cccc(CC2COCCN(C(=O)c3cncs3)C2)n1 (centres undefined),16.35
16,CCC(NC(=O)C1CCN(S(C)(=O)=O)CC1)c1ccc(C)cc1 (centres undefined),33
17,Cc1cc(S(=O)(=O)N2CCCN3CCCC3C2)ccc1F (centres undefined),88.1
18,CC(C)Nc1cccc(CNC(=O)N2CCC[C@@H]2CO)c1,52.2
19,CCSc1ccc(C(=O)N2CCCCC2C(=O)NC(C)(C)C)cn1 (centres undefined),29.7
20,CC(C)c1ccc(CCC(=O)N(C)C2CCN(C)C2=O)cc1 (centres undefined),53.8
21,O=S(=O)(NCC1CCN(CCN2CCOCC2)C1)c1ccccc1F (centres undefined),47.1
22,CCNC(=O)CCN1CCC(c2cc(N3CCOCC3)nc(C)n2)CC1,38.5
23,O=C(NC1(c2nccs2)CCCC1)c1cc(C2CC2)[nH]n1,29.8
24,O=C(NCC1CC1)c1nc2c(o1)CN(CC1CC1)C2,-48.4
25,O=C(CCN1C(=O)CC2(CCCC2)C1=O)NCCc1nccs1,20
26,N#CC1(NC(=O)COc2cc(Cl)cc(Cl)c2)CCSC1 (centres undefined),38.5

row,SMILES,INHIBITION [%]
1,CCOc1nnc(CN2CCC(c3cc4ccccc4[nH]3)CC2)s1,-14.2
2,CC(C(=O)NCCN1CCCCC1)n1cncn1 (centres undefined),-5.07
3,Cc1ccc(CN2C[C@H](C(=O)N3CCCCO3)[C@@H]3CCO[C@@H]3C2)o1,-12.1
4,COc1cc(CNCC(O)c2ccc(F)c(F)c2)cc2c1OCO2 (centres undefined),24
5,COc1nn(C)cc1C(=O)N1CCC(C)CC1,49.9
6,c1coc(CNc2ncc3c(n2)C2(CCNC2)COC3)c1 (centres undefined),29.8
7,CSCC(CCO)NC(=O)Nc1cc(Br)ccc1C (centres undefined),-4.94
8,O=c1[nH]c2cn(-c3ccc(Br)cc3)c(=O)n2[nH]1,31.6
9,CCN(CC)C(=O)Cn1ccc2cc(NC(=O)C3CC3)ccc21,52.7
10,CN(C)C(=O)CN1CCc2ncnc(C3CC3)c2CC1,48.4
11,CCCC1c2cccn2CCN1S(=O)(=O)N1CCOCC1 (centres undefined),1.65
12,Cn1ncc2c(=O)[nH]c(CN3CCC(Cc4ccccc4)CC3)nc21,52.7
13,NC(=O)c1cn2cc(-c3ccccc3Cl)n(CC3CC3)c(=O)c2n1,5.46
14,Cc1ccoc1C(=O)N1CCCC(c2cc(C(F)(F)F)[nH]n2)C1 (centres undefined),62.6
15,Cn1cnc2cc(CCC(=O)Nc3n[nH]c(C4CC4)n3)ccc21,41.5
16,CNC(=O)C1CN(C(=O)c2cccnc2)CCN(S(C)(=O)=O)C1 (centres undefined),9.25
17,Cn1c(=O)oc2ccc(Nc3ncc(C#N)cc3Cl)cc21,42.1
18,CNc1ncccc1CN1CCCCC1c1ccnc(N)n1 (centres undefined),32.3
19,Cc1cc(CN2CCN(C(=O)NCCc3csc(C)n3)CC2)on1,-43.5
20,CCc1nc(CN(C)CC(c2cccs2)N2CCOCC2)no1 (centres undefined),36.4
21,O=C(O)c1ccnc(-c2ccnc(N3CCC4(CCO4)CC3)n2)c1,40.2
22,O=C(Cc1csc(-c2cccc(Cl)c2)n1)NCc1cccc(C(=O)O)c1,34.5
23,Cc1nc(-c2ccsc2)ccc1C(=O)NCCC1CCCO1 (centres undefined),52.7
24,Cc1cc(C)nc(C2(C)CCCN2CCO)n1 (centres undefined),-4.6
25,Fc1cnc(N2C[C@H]3CN(Cc4cccc(F)c4)C[C@H]3C2)nc1,60
26,CC(=O)N1CCCC(c2ccnc(Nc3cnccn3)c2)C1 (centres undefined),-9

row,SMILES,INHIBITION [%]
1,Cc1n[nH]c(C)c1CNCC(O)c1cccc(Cl)c1 (centres undefined),46
2,CC(O)CN1CCC(=O)N(Cc2ccccc2)Cc2ccccc21 (centres undefined),28.3
3,CC(C)(C)c1nc(CN2CCCC2Cn2cncn2)no1 (centres undefined),-38
4,Cc1nc(-c2ccc(Cl)s2)sc1C(=O)NCCCC(N)=O,-102.2
5,Cc1noc([C@@]23CCO[C@@H]2CCN(C(=O)c2cc(C)on2)C3)n1,61.9
6,CN(C)c1cc(CNC(=O)Nc2nnc(C3CC3)s2)ccn1,-27.8
7,COCCn1cc(NC(=O)NCC2CCN(c3ccccc3)C2)cn1 (centres undefined),22.8
8,O=C(CCC1CCCO1)NCCCC(=O)Nc1ccc(Cl)cc1 (centres undefined),36.8
9,O=c1[nH]ccn1CCCN1CC=C(c2cnn(-c3ccccc3)c2)CC1,-95.3
10,Cc1noc(C)c1C1CCCN1C(=O)CN1C(=O)OC(C)(C)C1=O (centres undefined),40.7
11,COc1cc(N2CCC3(CC2)CN(CCO)c2ccccc23)ncn1,93.1
12,CCc1nnc2n1CCN(C(=O)c1ccc(-c3ccco3)nc1C)C2,61.3
13,COc1cccc(OCC(=O)N2CCOc3ccncc32)c1,-28.9
14,Cc1ccccc1OCC(O)CN1CCC(c2ccn[nH]2)CC1 (centres undefined),-17.6
15,CC(C)N1CCO[C@H]2CN(C(=O)Cc3ccsc3)C[C@H]21,7.24
16,COc1ccc2oc(C(C)NC(=O)NCC(C)(C)C(N)=O)c(C)c2c1 (centres undefined),42.3
17,Cc1nn(CCO)cc1CN1CCCC1c1nc2c(C)cccc2[nH]1 (centres undefined),71.1
18,N#Cc1ccccc1C(=O)NCCC1CN(Cc2ccco2)CCO1 (centres undefined),23.3
19,COc1ccc(NC(=O)COc2nn(C)c3nc(C)cc(C)c23)cn1,22.8
20,O=C1CC2(CCN(CC3CC3)C2)CN1c1ccc2c(c1)OCO2 (centres undefined),25
21,O=C(c1ccc(S(=O)(=O)NCC(F)F)cc1)N1CC[C@H]2CNC[C@H]21,43.7
22,N#Cc1ccccc1N1CCCN(C(=O)CCc2ccco2)CC1,-2.53
23,CS(=O)(=O)NCCC1CCCCN1C(=O)NCc1ccccn1 (centres undefined),4.13
24,Cc1ccc(-c2cc(C(F)(F)F)nc(N3CCOCC3)n2)s1,29.8
25,COc1cc(NCC(O)CN2CCCCCC2)ncn1 (centres undefined),-25
26,CCN1CCC(NC(=O)CN2CCCC2Cn2nc(C)nc2C)CC1 (centres undefined),31.2

row,SMILES,INHIBITION [%]
1,CC(SCC(=O)NC(N)=O)c1ccccc1F (centres undefined),24.7
2,CO[C@@H]1CCN(c2ncc(F)cn2)[C@H]1Cc1cnn(C)c1,28.4
3,N#Cc1ccc(N2CCC(OCCc3ccccc3)CC2)nc1,45.5
4,Cc1ccnc(NCCSc2nccn2C)n1,65.6
5,CC1CCN(C[C@H]2CN3CC[C@H]2C[C@@H]3CNC(=O)Nc2ccsc2)CC1,77.7
6,CC(Cc1cccc(F)c1)NCc1cnc(N2CCN(C)CC2)nc1 (centres undefined),23.2
7,OC(c1ccccn1)C1CCN(Cc2cc3n(n2)CCCNC3)CC1 (centres undefined),51.2
8,c1cncc(C2COC3(CCN(CC4CCOCC4)CC3)C2)c1 (centres undefined),23.3
9,Cc1nc(Nc2nnc(C)s2)cc(C2CCCN2C)n1 (centres undefined),21.6
10,CCOc1ccc(C(C)NC(=O)N2CCC(C(N)=O)CC2)cc1OC (centres undefined),47.4
11,CS(=O)(=O)NC1CCCN(C(=O)Nc2ccccc2Cn2cccn2)C1 (centres undefined),20.9
12,Cc1nc(COc2cccc(C#N)c2)no1,54.4
13,O=C(CCc1ccccc1)NCC1CCN(Cc2cccs2)CC1,51.9
14,Cc1ccc(-c2ccccc2CC2CNCCNC2=O)c(C)c1 (centres undefined),33
15,CC(C(N)=O)N(C)Cc1ccccc1C(F)(F)F (centres undefined),56.8
16,CSc1ncn(-c2nc(N(C)C)nc(N(C)C)n2)n1,21.2
17,Cc1csc([C@@H]2C[C@@H]3CCN(Cc4cnn(C)c4)C[C@H]3O2)n1,-3.19
18,CCc1cccc(NC(=O)CCN2CC=C(c3cnn(C)c3)CC2)c1,0.348
19,COCCn1c2c(ccc1=O)CCN(C(=O)Cc1ccsc1)CC2,27.5
20,Cc1ccsc1CN1CCC(n2cc(C(O)c3ccccc3)nn2)CC1 (centres undefined),72.1
21,O=C(CCCN1CCOCC1)N1CCCC(CO)(CC2CC2)C1 (centres undefined),-4.21
22,Cc1cccc(CN2CC[C@@H]3[C@@H]2CCN3Cc2cccs2)n1,33.1
23,COCc1ncn2c1CN(C(=O)c1ccc[nH]1)CC2,-20.1
24,CC(C)OCCCNC(=O)CS(=O)(=O)Cc1cccc(Cl)c1,-63.3
25,CCc1nc(N)nc(NCCC(=O)NC2CCCCC2)c1C,41.5
26,CC(C)C(=O)N(C)Cc1nc(N2CCCC2)ncc1-c1ccncc1,11.235
